# Laboratory results from PubChem BioAssay AID588453 (National Center for Advancing Translational Sciences (NCATS), 2011).
# The campaign covered roughly 390,000 compounds. About 4,000 (1%) were called active. About 4% were inconclusive and are not listed. The sample holds actives, similar compounds and a random draw of the others, so the mix is not that of the screen. Unmarked numbers belong to inactive results. Calls come from the whole dose curve; as a rule, active = well fitted inhibition curve with a large enough effect; inconclusive = small, poorly fitted or top-dose-only effect; inactive = no such curve, though single readings can be large or run the other way.
# Molecular target: Thioredoxin reductase 1, cytoplasmic (Rattus norvegicus) (UniProt O89049)
# Sequence (O89049 whole entry, looked up): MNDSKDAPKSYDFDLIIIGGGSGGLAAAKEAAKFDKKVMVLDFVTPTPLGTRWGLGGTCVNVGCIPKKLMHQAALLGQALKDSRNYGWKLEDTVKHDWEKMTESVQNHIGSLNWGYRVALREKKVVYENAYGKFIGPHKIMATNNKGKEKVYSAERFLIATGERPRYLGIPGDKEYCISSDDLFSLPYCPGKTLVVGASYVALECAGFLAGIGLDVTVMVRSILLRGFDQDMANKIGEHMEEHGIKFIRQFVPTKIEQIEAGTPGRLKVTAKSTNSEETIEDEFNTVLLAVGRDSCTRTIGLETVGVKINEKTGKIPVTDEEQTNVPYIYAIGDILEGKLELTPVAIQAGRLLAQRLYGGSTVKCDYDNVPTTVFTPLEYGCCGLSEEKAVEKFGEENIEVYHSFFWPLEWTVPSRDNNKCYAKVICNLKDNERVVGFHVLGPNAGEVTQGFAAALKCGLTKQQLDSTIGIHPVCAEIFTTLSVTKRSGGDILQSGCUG
# Experiment: qHTS Assay for Inhibitors of Mammalian Selenoprotein Thioredoxin Reductase 1 (TrxR1): qHTS; note: nearly all actives have a fitted effect of over 65% in size
# Settings: recombinant rTrxR1, NADPH fluorescence consumption, selenite substrate; series mostly up to 114 µM; activity change, negative = inhibition: at the top concentration
# In short: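 Rat TrxR1 (90 nM in the dispensed reagent) was pre-reduced with 400 uM NADPH for 5 min at room temperature, then incubated with compound for 15 min. After 400 uM selenite was added, NADPH fluorescence (Ex 340/Em 450 nm) was followed for 8 min.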
# % is set by controls: 0 for no effect and ±100 for the full control effect; potency is the fitted concentration of half-maximal effect.
Structure (SMILES),"activity change, negative = inhibition",Potency
O=c1cc(-c2ccccc2)n2c(SCc3ccccc3)nnc2[nH]1,0.137% [at 57.1 µM],–
C=CCSc1nnc(N2C(=O)C(O)=C(C(=O)c3ccco3)C2c2ccc(F)cc2)s1 (centres undefined),–,28.2 µM (active)
Cc1ccc(Cl)cc1NC(=O)CSc1nccn1C,30% [at 57.1 µM],–
O=C(Nc1ccc([N+](=O)[O-])cc1)c1cnn2c1NC(=C1CC1)C=C2C(F)F,21.2%,–
COc1ccc(CNC(=O)Cn2nnc(-c3ccc(S(C)(=O)=O)cc3)n2)cc1,15.6%,–
Cc1ccc2oc(=O)c3cnn(CC(=O)NCc4ccccc4Cl)c3c2c1,23.3%,–
O=C(C1COc2ccccc2O1)N(Cc1cccnc1)c1nc2c(F)cc(F)cc2s1 (centres undefined),23.2% [at 57.1 µM],–
Cc1ccc(-c2nc(S(=O)(=O)c3ccc(C)cc3)c(N3CCCCCC3)o2)cc1,16.3%,–
CCOC(=O)Nc1ccc2c(c1)N(C(=O)CCCl)c1ccccc1[S@]2=O,–,50.1 µM (active)
CSc1n[nH]c(-c2ccco2)n1,11.5%,–
COc1ccc(N2C(=O)CSC23C(=O)N(Cc2cccc(F)c2)c2ccccc23)cc1Cl (centres undefined),17.9%,–
O=C(NC(=S)Nc1cccc(-c2ccc(CO)o2)c1)c1cccs1,–,39.8 µM (active)
Cc1ccc(-c2nc(CS(=O)(=O)CC(=O)NCc3ccccc3Cl)c(C)o2)cc1,-6.56%,–
CC(=O)N(CN1C(=O)C2C3C=CC(C3)C2C1=O)c1cccc(Cl)c1 (centres undefined),9.83% [at 11.4 µM],–
C/C=C\C=C\C(=O)N1CC2(CC(c3cccc(NC(=O)/C(C)=C\C)c3)=NO2)C[C@H]1C(N)=O (some centres undefined),–,50.1 µM (active)
Cc1ccc(OCC(=O)c2cc(C)n(Cc3ccco3)c2C)c([N+](=O)[O-])n1,-0.57%,–
COc1ccccc1N1CCN(C(=O)C2CCN(S(=O)(=O)c3c(C)noc3/C=C/c3ccc(C)cc3)CC2)CC1,7.91% [at 57.1 µM],–
COc1ccccc1NC(=O)N(O)C1(C#N)CCCCC1,0.82%,–
C1=C(N2CCOCC2)/C(=C/c2nc3ccccc3[nH]2)CC1,–,15.8 µM (active)
Cn1c(=O)c(C(=O)O)nn(-c2ccccc2)c1=O,2.12%,–

Structure (SMILES),"activity change, negative = inhibition",Potency
O=C(O)C1=C/C(=C/C=[N+]2c3cc(O)c(O[C@H]4OC(CO)[C@@H](O)[C@@H](O)[C@@H]4O)cc3C[C@@H]2C(=O)[O-])C[C@H](C(=O)O)N1 (some centres undefined),-0.117%,–
CCOc1ccc(NC(=O)CCc2c(C)nn(-c3ccc(N4CCCC4)nn3)c2C)cc1,17.2% [at 57.1 µM],–
CSc1ccccc1N1CCN(CCCCCC(=O)NC2CCCc3ccccc32)CC1 (centres undefined),9.9% [at 57.1 µM],–
Cc1ccc(C)c(NC(CC(=O)c2ccccc2)C(=O)OCC(=O)c2cccs2)c1 (centres undefined),–,44.7 µM (active)
COCCNc1nnc(SCC(=O)NNC(=O)c2ccco2)s1,-14.3%,–
C=C1C=C(C)n2ncc(C(=O)Nc3ccccc3O)c2N1,8.78%,–
Cc1cccc(S(=O)(=O)c2cn(Cc3ccccc3)c3cc(N4CCOCC4)c(F)cc3c2=O)c1,17.5%,–
COc1ccc(N2CCN(C(=O)C3CCCN(C(=O)c4cc5sccc5n4C)C3)CC2)cc1 (centres undefined),-11%,–
COc1ccccc1NC(=O)COC(=O)COc1ccccc1F,-14.5%,–
CCOc1ccccc1CNC(=O)c1cnc2c(-c3ccc(OCC)c(OCC)c3)c(C)nn2c1C,19.7% [at 57.1 µM],–
O=C(O)c1ccccc1NC(=S)NC(NC(=O)c1ccccc1[N+](=O)[O-])C(Cl)(Cl)Cl (centres undefined),-0.421%,–
CNc1ccc(-c2nc(-c3ccco3)no2)cc1[N+](=O)[O-],14.9%,–
O=C(Nc1ccccc1C(F)(F)F)c1nc(S(=O)(=O)Cc2ccccc2F)ncc1Cl,–,2.82 µM (active)
CCN1CCN(C(=O)C2CCN(S(=O)(=O)c3cc(Cl)ccc3Cl)CC2)CC1,18.4% [at 57.1 µM],–
CC(C)c1ccc(C2C(C(=O)c3ccco3)=C(O)C(=O)N2CC2CCCO2)cc1 (centres undefined),-3.52%,–
Oc1c(C(c2ccc(F)cc2)N2CCN(Cc3ccccc3)CC2)sc2nc(-c3ccco3)nn12 (centres undefined),4.01% [at 57.1 µM],–
COC(=O)c1sc(NC(=O)COC(=O)C2CCC2)c(C(=O)OC)c1C,1.57%,–
Cc1cccc([C@H]2[C@@H]3C=CC[C@@H](C)[C@@H]3C(=O)N2Cc2ccccc2)c1,1.61%,–
O=C(NCc1ccccn1)[C@]1(C(F)(F)F)C[C@H](CCc2ccccc2)CCCO1,6.98%,–
CCOc1cccc(CC(=O)N2CCc3c([nH]c4ccccc34)C2c2ccc(F)cc2)c1OCC (centres undefined),38.1% [at 57.1 µM],–

Structure (SMILES),"activity change, negative = inhibition",Potency
Cc1ccc(C2=C/C(=C\c3cccnc3)C(=O)O2)cc1,31.3%,–
COc1ccc(C(C[N+](=O)[O-])n2nc(C)cc2C)cc1 (centres undefined),–,8.91 µM (active)
Cc1cc(C)c2oc(C(=O)Nc3c(C(=O)Nc4ccccc4)oc4ccccc34)cc(=O)c2c1,29%,–
COc1cccc(N(CC(=O)NCCSc2ccccn2)S(C)(=O)=O)c1,25.6%,–
CCCS(=O)(=O)C(=C1Nc2ccccc2N1)S(=O)(=O)CCC,-18.4%,–
COc1ccc(-c2cc(C(F)(F)F)nc(SCC(=O)N(C)Cc3ccccc3)n2)cc1OC,144%,–
CC(C)(C)c1ccc(C(=O)C[N+]2(C)CCCc3ccccc32)cc1 (centres undefined),–,inactive
Cc1ccc(-c2nc(=N)sn2Cc2ccccc2)cc1,-19.2%,–
Cc1ccc(-c2nc(CS(=O)CC(=O)N3CCN(c4ncccn4)CC3)c(C)o2)cc1 (centres undefined),–,10 µM (active)
CCOc1ccc(C2C(=O)N(C3CCCCC3)CC(=O)N2CCC2=CCCCC2)cc1OC (centres undefined),-0.311% [at 57.1 µM],–
CO[C@H]1O[C@@H]2O[C@@]3(C)CC[C@@H]4[C@@H](C)CC[C@@H]([C@H]1C)[C@@]24OO3,-2.35%,–
COc1ccccc1/C=C/C(=O)OCC(=O)NC1CCCCCC1,2.32%,–
Cc1ccc(C)c(S(=O)(=O)c2nnn3c2nc(N2CCOCC2)c2sccc23)c1,34.2%,–
O=[N+]([O-])c1cccc(/C([O-])=C(/C(=S)Nc2ccccc2F)[n+]2ccccc2)c1,10.2% [at 57.1 µM],–
CC1(C)C/C(=N/Nc2ccc([N+](=O)[O-])cc2[N+](=O)[O-])C(C)(C)O1,12.7% [at 57.1 µM],–
COc1ccccc1CN1CCNC(=O)C1CC(=O)N(C)CC1CCOCC1 (centres undefined),-27.5%,–
Cc1ccsc1CN(C(=O)c1oc2ccc(Br)cc2c1C)C1CCS(=O)(=O)C1 (centres undefined),18.8%,–
O=C(COC(=O)c1ccccc1OCCOc1ccccc1)Nc1cccc(Br)c1,9.98%,–
O=S(=O)(c1ccccc1)c1nc(Cc2ccccc2)oc1N1CCOCC1,–,1.58 µM (active)
